The source of these data is PubChem BioAssay (NCI).

The panel holds about 79,000 compounds, 15% with a hit somewhere; the sample as a whole holds those more often. Values without a mark were called inactive. Calls of active or inactive are those of the source. Cut-off read from the data, not from the text of the source: active = growth inhibition above about 70%; inactive = the rest. Where a SMILES comes first, the peptide text is derived from it. The star is where a group is joined. Boc = CC(C)(C)OC(=O)*

Assay [1] is described as follows: NCI Yeast Anticancer Drug Screen. Data for the rad50 strain (AID 155).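 Note: 0% = growth of vehicle-only cultures of the same strain.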 Particulars: S. cerevisiae rad50 strain growth inhibition; at 50.0 µM; hits give high values. The procedure, abridged: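 Growth of the mutant yeast was measured after compound exposure and referenced to vehicle-treated cultures.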
A short description of assay [2]: NCI Yeast Anticancer Drug Screen. Data for the mec2-1 strain (AID 157). Conditions: S. cerevisiae mec2-1 strain, at 50.0 µM, hits give high values. The procedure, abridged:
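Readout is yeast growth inhibition, normalised to vehicle-treated controls, in the mec2-1 strain exposed to compound.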

The nature of assay [3]: NCI Yeast Anticancer Drug Screen. Data for the sgs1 mgt1 strain (AID 161).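 Note: 0% = growth of cultures given vehicle only.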 Particulars: S. cerevisiae sgs1 mgt1 strain, at 50.0 µM, hits give high values. The method, boiled down:
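Percent growth inhibition was derived by comparing compound-exposed mutant yeast with vehicle-exposed cultures. The strain carries alterations in DNA damage repair.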

The nature of assay [4]: NCI Yeast Anticancer Drug Screen. Data for the cln2 rad14 strain (AID 165).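 Note: 0% = growth equal to vehicle treated cultures.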 Particulars: S. cerevisiae cln2 rad14 strain, at 50.0 µM, hits give high values. The method, boiled down: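 Relative to vehicle controls, growth inhibition of compound-treated cln2 rad14 yeast was recorded.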
Assay [5] in a line: NCI Yeast Anticancer Drug Screen. Data for the bub3 strain (AID 167). Particulars: S. cerevisiae bub3 mutant strain, at 50.0 µM, hits give high values. The procedure, abridged:
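Whole-cell yeast assay. The mutant strain was incubated with compounds, and growth inhibition was determined by comparison with vehicle-treated cells.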

Assay [6] can be described thus: NCI Yeast Anticancer Drug Screen. Data for the mlh1 rad18 strain (AID 175). Conditions: S. cerevisiae mlh1 rad18 strain growth inhibition; at 50.0 µM; hits give high values. The procedure, abridged:
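Test agents were incubated with a yeast strain of defined genotype (DNA damage repair defect). Inhibition of growth was derived by comparison with vehicle-exposed cultures.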

Consider `CN(C)C(=O)/N=C1\SC(=Nc2ccccc2)C(=Nc2ccccc2)N1c1ccc([N+](=O)[O-])cc1`, for which the growth inhibition was -1.65% in assay [1]; 5.5% in assay [2]; -1.7% in assay [3]; 27.2% in assay [4]; 16.4% in assay [5]; -12.3% in assay [6].

`COC(=O)c1nc(=S)[nH]c(C(=O)OC)c1C(=O)c1ccc(C)cc1`: the growth inhibition in assay [1] was -3.7%; in assay [2], -7.15%; in assay [3] it was 5.75%; in assay [4], -14%; in assay [5] it was 10.6%; in assay [6], 21.4%.

For the compound `O=Cc1cc(N=Nc2ccc(S(=O)(=O)O)cc2)ccc1O`, the growth inhibition in assay [1] is 5.8%; in assay [2], -35.5%; in assay [3], -1.45%; in assay [4], 14.9%; in assay [5] it was -17.6%; in assay [6], 3.6%.

As to `CC1(C)N=C(N)N=C(N)N1c1ccc(C(=O)c2ccccc2)cc1`, the growth inhibition is 2.65% in assay [1]; -3.5% in assay [2]; -3.3% in assay [3]; -3.1% in assay [4]; 13.5% in assay [5]; 15.5% in assay [6].

With `COc1ccc(NC(=O)C2C(=O)N(c3ccc(OC)cc3)C(=O)/C2=N\NC(N)=O)cc1` (stereo unspecified), the growth inhibition was -8.9% in assay [1]; -24.9% in assay [2]; -48% in assay [3]; 11.1% in assay [4]; -9.6% in assay [5]; -18.2% in assay [6].

`CC(CC[C@@H](O)C(C)(C)O)C1[C@@H](O)CC2(C)C3CC(O)C4C(C)(C)[C@@H](OC5OC(CO)C(O)C(O)C5O)CC[C@@]45C[C@@]35CC[C@]12C` (stereo partly specified): the growth inhibition in assay [1] was -14.9%; in assay [2] it was 2.65%; in assay [3], 0.15%; in assay [4], -30.2%; in assay [5], -5.9%; in assay [6], -28.1%.

Regarding `CCCCOC(=O)C1=NNC(=O)C1`, the growth inhibition in assay [1] is -17.6%; in assay [2] it was -17.9%; in assay [3], -11.9%; in assay [4] it was -10.1%; in assay [5], -12.3%; in assay [6], -11.9%.

`Cc1ccc(C(O)c2ccccc2)cc1` (stereo unspecified): the growth inhibition in assay [1] was 25.4%; in assay [2] it was 6.55%; in assay [3], 17.4%; in assay [4], -61.6%; in assay [5], 1.4%; in assay [6], 9.5%.

On to `NC(=O)C1=CC2C3C=CC2(O)C(=O)OC3O1` (stereo unspecified), for which the growth inhibition in assay [1] is -15.3%; in assay [2], -28.6%; in assay [3], -12.6%; in assay [4], 3.2%; in assay [5], -22.9%; in assay [6] it was -11.1%.

With `CNCC(OCCc1ccccc1)c1ccc(O)c(O)c1` (stereo unspecified), the growth inhibition in assay [1] is 5.85%; in assay [2], -1.9%; in assay [3] it was 36%; in assay [4], -0.95%; in assay [5] it was -12.6%; in assay [6] it was 21.4%.

For `Clc1ccc(SCSc2ccc(Cl)cc2)cc1`, the growth inhibition in assay [1] is 16.8%; in assay [2], -7.35%; in assay [3] it was 6.5%; in assay [4], -33.5%; in assay [5], 6.45%; in assay [6], -0.85%.

With `C=CCSc1ncnc2c1c(Br)cn2C1OC(CO)C(O)C1O` (stereo unspecified), the growth inhibition was 96.3% (active) in assay [1]; 97.5% (active) in assay [2]; 97.1% (active) in assay [3]; 97.5% (active) in assay [4]; 96.9% (active) in assay [5]; 98.3% (active) in assay [6].

With `C=CCOCC(COC(=O)CCCCCCCCCCCCCCCCC)OCC=C` (stereo unspecified), the growth inhibition in assay [1] is -8.85%; in assay [2], -2.85%; in assay [3], -0.25%; in assay [4] it was 18.9%; in assay [5] it was -16.8%; in assay [6], 6.5%.

Regarding `N#Cc1cc2c(cc1C#N)/C(=N\c1cccc(N)n1)N=C2Nc1cccc(N)n1`, the growth inhibition in assay [1] was 6.1%; in assay [2] it was 19.1%; in assay [3], 0.2%; in assay [4] it was 1.25%; in assay [5] it was 5.8%; in assay [6], 22%.

As for `CN1CCCC2[C@@H]3CCC4=C(O)C(=O)CC[C@]4(C)C3CC[C@@]21C` (stereo partly specified), the growth inhibition is 9.05% in assay [1]; -6.05% in assay [2]; -4% in assay [3]; 22.1% in assay [4]; 0.85% in assay [5]; 18.4% in assay [6].

Regarding `OCCOc1ccc2ccccc2c1-c1c(OCCO)ccc2ccccc12`, the growth inhibition was 98.5% (active) in assay [1]; 95.7% (active) in assay [2]; 98.5% (active) in assay [3]; 97.7% (active) in assay [4]; 98.9% (active) in assay [5]; 98.6% (active) in assay [6].

Consider `CS(=O)(=O)OC[C@H](NC(=O)c1ccccc1)[C@H](COS(C)(=O)=O)NC(=O)c1ccccc1`, for which the growth inhibition is 6.5% in assay [1]; 9.3% in assay [2]; 18.4% in assay [3]; 9.9% in assay [4]; -9.85% in assay [5]; 15.3% in assay [6].

Take `O=C(/C=C(/CC(=O)c1ccccc1)C(=O)c1ccccc1)c1ccccc1`: the growth inhibition is -13.1% in assay [1]; -22.9% in assay [2]; -11.2% in assay [3]; -22.1% in assay [4]; -10.5% in assay [5]; -30.8% in assay [6].

`Nc1nc(N)c2nc3c(nc2n1)C(=O)N(c1ccc(C(=O)O)cc1)C3`: the growth inhibition in assay [1] was 1.55%; in assay [2], 34.9%; in assay [3], 27.9%; in assay [4] it was -2.8%; in assay [5] it was 32.1%; in assay [6], 23.2%.

As for `O=C(Nc1cc(S(=O)(=O)O)cc2cc(S(=O)(=O)O)c(N=Nc3cc(Nc4nc(Cl)nc(Nc5ccc(S(=O)(=O)O)cc5)n4)ccc3S(=O)(=O)O)c(O)c12)c1ccccc1`, the growth inhibition is 17.9% in assay [1]; -10.1% in assay [2]; 10.8% in assay [3]; 3.5% in assay [4]; 0.05% in assay [5]; 25.2% in assay [6].

For the compound `Cc1ccc(/C([O-])=C(/C(=S)Nc2ccccc2)[n+]2ccccc2)cc1`, the growth inhibition in assay [1] is -5.3%; in assay [2], 22%; in assay [3], 7.55%; in assay [4], -22.1%; in assay [5], 18.1%; in assay [6], 13.1%.

As for `CC(C)CCCCC(C)(C)OC(=O)NC(N)=O`, the growth inhibition in assay [1] was 7.25%; in assay [2], 2%; in assay [3], 12.2%; in assay [4], 17.1%; in assay [5] it was -17.6%; in assay [6], 9.85%.

`COc1cccc(-c2cc(=O)c3cc(OC)ccc3[nH]2)c1`: the growth inhibition in assay [1] was -19.8%; in assay [2], -1.6%; in assay [3], -14%; in assay [4], 6.15%; in assay [5], 13.2%; in assay [6], -13.3%.

For `COc1ccc(C(CN)c2ccc(N)cc2)cc1` (stereo unspecified), the growth inhibition is 8.8% in assay [1]; 10.7% in assay [2]; 1.6% in assay [3]; 2.9% in assay [4]; -13.4% in assay [5]; -5.05% in assay [6].

For `CC(C)(C)c1cc(C(=O)O)c2c(c1)C(=O)OC2(c1ccccc1)c1ccccc1C(=O)O` (stereo unspecified), the growth inhibition in assay [1] was 29.1%; in assay [2], 7.6%; in assay [3], 5.6%; in assay [4], 9.95%; in assay [5], 8.75%; in assay [6], 31.2%.

Regarding `CSCCC(NC(=O)C(CC(C)C)NC(=O)CNC(=O)OC(C)(C)C)C(=O)N(C)C` (stereo not drawn) (Boc-Gly-Leu-Met-NMe2; configuration not given here), the growth inhibition in assay [1] is 6.6%; in assay [2], -5.15%; in assay [3] it was -3.9%; in assay [4], -2.8%; in assay [5] it was -0.1%; in assay [6], -3%.

`N#CNC(=Nc1ccccc1)[N](C#N)[Sn]([c]1ccccc1)([c]1ccccc1)[c]1ccccc1`: the growth inhibition in assay [1] is 98.7% (active); in assay [2], 98.3% (active); in assay [3], 99.2% (active); in assay [4], 98.7% (active); in assay [5], 96.5% (active); in assay [6] it was 98.6% (active).

Consider `Cc1ccc(=O)n(Cc2ccccc2)n1`, for which the growth inhibition is -8.25% in assay [1]; -31.9% in assay [2]; -11.8% in assay [3]; 21.1% in assay [4]; -12.2% in assay [5]; 2.75% in assay [6].

Take `Clc1ccc(C2=CSC3=NCCN23)cc1`: the growth inhibition was 3.45% in assay [1]; -1.4% in assay [2]; -9.55% in assay [3]; -97.3% in assay [4]; 16.4% in assay [5]; 1.25% in assay [6].

Turning to `CC1S/C(=N\N=C\c2ccc(Cl)cc2)N=C1c1c(O)c2ccccc2oc1=O` (stereo unspecified), the growth inhibition is 13.2% in assay [1]; 52% in assay [2]; 57.4% in assay [3]; -7.5% in assay [4]; 7.65% in assay [5]; 45.9% in assay [6].

For `CCOC1(OCC)C([N+](=O)[O-])=CC(=[N+]([O-])O)C=C1[N+](=O)[O-]`, the growth inhibition was 3.8% in assay [1]; -4.1% in assay [2]; -7.15% in assay [3]; 3.75% in assay [4]; -8.8% in assay [5]; -21.2% in assay [6].

For the compound `NC(=O)NNC(=O)Cc1ccccc1`, the growth inhibition in assay [1] was 1.35%; in assay [2], -0.25%; in assay [3] it was -1.95%; in assay [4] it was 0.55%; in assay [5], -0.95%; in assay [6] it was -3.45%.

On to `COc1ccccc1OCC(=O)O`, for which the growth inhibition in assay [1] was 23.6%; in assay [2], 0.2%; in assay [3], -17.8%; in assay [4] it was -24.9%; in assay [5], -11.9%; in assay [6], 23.2%.

`CC1=C(O)C(=O)C(C2=C(O)C(=O)C(C)=C(O)C2=O)=C(O)C1=O`: the growth inhibition is 5.3% in assay [1]; -12.4% in assay [2]; 24.4% in assay [3]; 10% in assay [4]; 5.8% in assay [5]; 12.6% in assay [6].

For `CC1(O)CCC2CC1C2(C)CO` (stereo unspecified), the growth inhibition in assay [1] was 2%; in assay [2] it was 7.45%; in assay [3] it was -9.15%; in assay [4] it was -28.4%; in assay [5], -7.05%; in assay [6], 3.1%.

For `CN(C)CCOC(=O)c1ccc(N)cc1`, the growth inhibition in assay [1] is -6.35%; in assay [2], 1.6%; in assay [3], -31.8%; in assay [4], -19.6%; in assay [5], 23.1%; in assay [6], -8.35%.
